In PubChem BioAssay AID485270 (The Scripps Research Institute Molecular Screening Center, 2010):
The campaign covered roughly 330,000 compounds. About 5,800 (1.8%) were called active. Rule as the data show it: active = inhibition mostly above about 38% (no sharp cut-off); inactive = mostly below about 40%. Only a selection was taken, and actives are over-represented in it overall.

target: Orexin/Hypocretin receptor type 1 (Homo sapiens) (UniProt O43613); assay: antagonists of human orexin 1 receptor (OX1R) (AID 485270); details: OX1R-expressing cells, FRET antagonist read-out; at 6.6 µM; stronger effect = higher value;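 also: 0% = agonist challenge alone and 100% = reference antagonist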
Sequence (O43613 whole entry, looked up): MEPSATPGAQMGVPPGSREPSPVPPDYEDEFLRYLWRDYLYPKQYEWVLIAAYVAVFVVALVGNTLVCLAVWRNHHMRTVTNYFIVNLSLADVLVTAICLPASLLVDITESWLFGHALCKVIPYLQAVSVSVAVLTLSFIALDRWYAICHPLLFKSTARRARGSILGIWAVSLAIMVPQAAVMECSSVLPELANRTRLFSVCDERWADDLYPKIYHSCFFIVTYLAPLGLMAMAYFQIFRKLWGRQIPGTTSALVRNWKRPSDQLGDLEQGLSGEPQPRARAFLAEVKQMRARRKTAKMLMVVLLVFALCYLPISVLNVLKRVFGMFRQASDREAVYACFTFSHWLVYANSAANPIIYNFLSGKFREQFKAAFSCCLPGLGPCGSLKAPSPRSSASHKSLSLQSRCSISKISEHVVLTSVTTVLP

inhibition, inactive:
CC(=O)N1c2ccc(S(=O)(=O)N3CCCC(C(=O)Nc4cccc(Cl)c4)C3)cc2CC1C (stereo not given) 2.16%
COC(=O)c1ccc(NC(=O)c2ccccc2NS(=O)(=O)c2ccccc2)cc1 27%
Cn1nnnc1SCC(=O)Nc1sccc1C(N)=O -1.46%
COc1cc(/C=C/C(=O)OCC(=O)c2ccccc2)cc(OC)c1OC 7.01%
Cc1cc(C)cc(NC(=O)CSCc2cnn(-c3ccccc3)c2-n2cccc2)c1 68.1%
CCCCCCSc1ccc([C@@H]2[C@H]3C(=O)N(CC)C(=O)[C@H]3[C@]3(C(=O)OC)CCCCN23)cc1 3.69%
COc1cc(OC)cc(C(=O)N[C@H](C(=O)NNC(=O)c2ccc(Br)cc2)C(C)C)c1 6.01%
Cc1nn(Cc2ccccc2)c(Cl)c1C(=O)OC1CCOC1=O (stereo not given) 21.6%
COc1ccc(C2=Nn3c(nnc3-c3ccccc3OC)SC2)cc1OC1CCCC1 11.2%
CC1CCCCC1NC(=O)CCS(=O)(=O)c1ccc2c(c1)NC(=O)CO2 (stereo not given) -0.2%
Nc1ncnc2c1ncn2[C@@H]1O[C@H](CNCc2cccn2-c2nccs2)[C@@H](O)[C@H]1O 5.52%
COc1ccc(Cc2nnc(SCC(=O)Nc3ccc(C)c(Cl)c3)[nH]c2=O)cc1 27%
Cc1ccc(S(=O)(=O)N2[C@@H](c3ccc(Br)cc3)C(C(=O)O)=C[C@H]2CC2CCCC2)cc1 31.2%
C[C@H]1COC(=O)[C@H](CC(=O)OC(C)(C)C)C/C=C\C[C@@H](CC(=O)N[C@H](CO)Cc2ccccc2)C(=O)N1 0.64%
Cc1ccsc1C(=O)NNC(=O)COc1ccc(Br)cc1 3.22%
O=C(Cc1ccccc1)NNS(=O)(=O)c1ccc([N+](=O)[O-])cc1 42%
O=C(Cn1cc(C(F)(F)F)ccc1=O)Nc1ccc2c(c1)OCCO2 1.4%
O=C(CCNC(=O)c1ccccc1)NN=Cc1ccc(Br)o1 13.7%
CC(=O)NC(CC(=O)Nc1ccc(S(=O)(=O)N2CCOCC2)cc1)c1ccccc1 (stereo not given) 6.07%
COc1cc(OC)cc(C(=O)NC(C(=O)N2CCC2)C(C)C)c1 (stereo not given) 4.23%
COC(=O)c1ccc(CNC(=O)c2ccc(S(=O)(=O)N3CCCCCC3)cc2)cc1 13.9%
Cc1nc(N2CCOCC2)nc2c1CCCC2 5.29%
CC(=O)Nc1ccc(/C=N/NC(=O)c2cccs2)cc1 18.1%
CC(=O)NC(=S)Nc1ccc(NC(=S)NC(=O)c2ccc([N+](=O)[O-])cc2)cc1 8.98%
CC[C@]12c3[nH]c4ccc(Cl)cc4c3CCN1C(=O)[C@@H](CC(=O)NCCCOC)C[C@@H]2C(=O)N1CCN(C(=O)c2ccco2)CC1 1.35%
O=C(NNS(=O)(=O)c1ccc([N+](=O)[O-])cc1)C1CCCCC1 34.2%
O=C(Nc1cccc(S(=O)(=O)N2CCCC2)c1)c1cncc(Br)c1 -1.91%
CN(c1ccccc1)S(=O)(=O)c1cc(C(=O)N2CCN(c3ncccn3)CC2)ccc1Cl 4.83%
O=C(N[C@H]1C/C=C\C(c2ccc(F)cc2)N(Cc2ccccc2)C(=O)C1)OCC1c2ccccc2-c2ccccc21 (stereo not given in full) 14.6%
O=C1N[C@H](Cc2ccccc2)C(=O)N[C@H]1Cc1cn(S(=O)(=O)c2ccccc2)c2ccccc12 24.8%
NC[C@H](Cc1ccccc1)NCCc1cc(C(F)(F)F)cc(C(F)(F)F)c1 4.07%
CCOc1ccccc1Nc1ccc2nonc2c1[N+](=O)[O-] 20%
O=C(COC(=O)c1cccnc1Cl)Nc1ccc(S(=O)(=O)N2CCOCC2)cc1 7%
Cc1ccc(-c2c(C)n([O-])c3c([n+]2=O)CCC3)cc1 22.7%
Cc1ccc(S(=O)(=O)N2CCN(c3ncnc4ccccc34)CC2)cc1 25.9%
CC1(C)C[C@H]2C3=CCC4[C@@]5(C)CC[C@H](O)[C@](C)(CO)C5CC[C@@]4(C)[C@]3(C)C[C@@H](O)[C@@]2(CO)[C@@H](O)[C@@H]1O (stereo not given in full) 6.35%
COc1cc2ccccc2cc1C(=O)N1CCOCC1 9.14%
COc1cc(/C=C/C(=O)OCC(=O)NCCCc2ccccc2)ccc1O 5.75%
O=C(NCCCN1CCOCC1)c1cn(-c2ccccc2)nc1-c1ccc(F)cc1 1.24%
Cc1ccc(NC(=O)c2sccc2C)cc1[N+](=O)[O-] 14.5%
O=C(CC1CCCCC1)NCc1ccccc1 7.66%
CC[C@]1(C(=O)OC)[C@H]2C(=O)N(Cc3ccccc3)C(=O)[C@H]2[C@H]2CN=C(SCc3ccc(Cl)cc3)N21 4.24%
CCNC(=S)N1CCN(S(=O)(=O)c2ccc(Cl)s2)CC1 13.3%
C#CCOCCOCCOCCNc1nc(N2CCN(C(=O)[C@H](CO)n3cc([C@@H](N)C(C)C)nn3)CC2)nc(N2CCN(C(=O)[C@H](CCC(=O)O)n3cc([C@@H](N)[C@H](C)CC)nn3)CC2)n1 3.25%
Cc1cccc(N2O[C@H]3C=CC2CCCC3)n1 3.41%
Cc1nc(C)c(-c2nnc(-c3cccc(S(=O)(=O)N(C)C)c3)o2)cc1C(=O)NN 1.5%
COc1cc(OC)c2c(-c3cccc(-c4cccc(N)c4)c3)cc(=O)oc2c1 7.11%
O=C1COc2ccc(C(=O)COC(=O)c3ccccc3Cl)cc2N1 8.89%
CN(C(=O)CSc1nnnn1-c1ccccc1)C1CCCCC1 9.05%
Cc1noc(C)c1NC(=O)Nc1cccc2c1O[C@H](CN(C)C(=O)Nc1ccccc1)[C@@H](C)CN([C@H](C)CO)C2=O 6.95%
CC(C)n1ncc2c(C(=O)Nc3ccc(CC#N)cc3)cc(C3CC3)nc21 4.43%
O=C(O)C1CCCN(S(=O)(=O)c2cccc3cccnc23)C1 (stereo not given) 4.71%
COc1ccc(/C=C/C(=O)OCC(=O)NC2CCCCCC2)cc1OC 5.65%
Cc1cnc(NC(=O)c2ccccn2)s1 14.3%
O=C(NCc1cccnc1)c1cc(S(=O)(=O)N2CCOCC2)c(Cl)cc1Cl 2.88%
CC[C@]12c3[nH]c4cc(CCC(=O)N(C)C)ccc4c3CCN1C(=O)[C@@H](CC(=O)NCCCn1ccnc1)C[C@@H]2C(=O)N1CCN(C(=O)C2CC2)CC1 10.3%
O=C(O)c1ccc(NS(=O)(=O)c2cccc3nsnc23)cc1 27.3%
CCCCC(=O)Nc1cc(C)c2c(=O)oc3ccccc3c2n1 1.27%
O=C(COC(=O)c1ccc(F)cc1)NCC1COc2ccccc2O1 (stereo not given) 6.76%
Fc1ccc2cnc(-c3ccccc3)cc2c1 1.78%
S=C(NC1CCCCC1)NN1CCOCC1 18.3%
COc1cc(C(=S)N2CCOCC2)cc(OC)c1OC(=O)c1cc([N+](=O)[O-])c(C)c([N+](=O)[O-])c1 8.29%
Fc1ccccc1/C=N/n1c(-c2cccnc2)n[nH]c1=S 11.6%
Cc1noc(C)c1C(=O)OC(C)C(=O)Nc1ccc2c(c1)OCO2 (stereo not given) 6.68%
CC(=O)Nc1ccc(S(=O)(=O)Nc2ccc(N3CCCCC3)cc2)cc1 16.6%
O=C(NCCCCCCNC(=O)NCc1ccco1)NCc1ccco1 10.8%
O=C(CSc1ncn[nH]1)Nc1ccc(Br)cc1Br 5.47%
C[C@H]1CN([C@@H](C)CO)C(=O)Cc2cc(NS(C)(=O)=O)ccc2O[C@@H]1CN(C)CC1CC1 1.83%
O=S(=O)([N-]c1nc2ccccc2nc1-[n+]1ccc(Cc2ccccc2)cc1)c1ccc(Br)s1 20.8%
CCC(C)c1ccc(NC(=O)COC(=O)C2CCCC2)cc1 (stereo not given) 5.25%

inhibition, active:
O=C(Nc1cccc2cccnc12)c1cccc(N2C(=O)CCC2=O)c1 92.7%
Cc1ccc(-n2[nH]c(C)c(/C=N/N3C(=O)c4cccc5cccc(c45)C3=O)c2=O)cc1 67%
O=C(N/N=C/c1c(Cl)[nH]c2ccccc12)c1sc2ccccc2c1Cl 100%
Cc1sc(NC(=O)C2C3CCC(O3)C2C(=O)O)c(C(=O)OC(C)C)c1-c1ccc(Cl)cc1 (stereo not given) 76%
O=C(Nc1nnc(-c2ccccc2)o1)c1cc(-c2cccs2)nc2ccccc12 88.8%
O=C(CN1C(=O)/C(=C/c2ccccc2F)Sc2ccccc21)NCc1cccnc1 46.6%
O=C1NC(=O)C2C1C(c1ccc([N+](=O)[O-])cc1)=NN2Cc1ccccc1 (stereo not given) 75.4%
CC(=O)Oc1ccccc1C(=O)Nc1ncc([N+](=O)[O-])s1 86%
O=C(NC(Cc1c[nH]c2ccccc12)C(=O)N/N=C/c1ccc(Br)cc1)c1cccs1 (stereo not given) 68.7%
COc1ccc(CCn2c(NCCCN3CCOCC3)nc3c2c(=O)[nH]c(=O)n3C)cc1 101%
O=C(C1CCCN(S(=O)(=O)c2ccc([N+](=O)[O-])cc2)C1)N1CCCCC1 (stereo not given) 66.7%
Cc1cccc(NC(=O)Nc2cccc(Oc3c(F)c(F)c(F)c(F)c3F)c2)c1 45.9%
O=C(N/N=C/c1c[nH]c2ccccc12)c1cc2ccccc2o1 65.5%
COc1ccc(CN(C)C(=O)c2cc(-c3ccc(C)cc3C)nc3ccccc23)c(OC)c1OC 43.5%
Fc1ccc2[nH]c3c(N4CCSCC4)ncnc3c2c1 85.8%
C[n+]1ccccc1C1CCCC/C1=N\Nc1ccc([N+](=O)[O-])cc1[N+](=O)[O-] (stereo not given) 93.3%
O=C(CCc1ccccc1)Nc1ncc([N+](=O)[O-])s1 52.7%
CNc1ccc(NC(C)=O)cc1[N+](=O)[O-] 59.9%
CC(=O)N1CCCc2cc(S(=O)(=O)N3CCCC(C(=O)N4CCN(c5cccc(Cl)c5)CC4)C3)ccc21 (stereo not given) 39.7%
CC(=O)Nc1ccc(NC(=O)CSCc2cnn(-c3ccccc3)c2-n2cccc2)cc1 39.8%
